PubChem BioAssay AID2501 (Southern Research Specialized Biocontainment Screening …, 2010)
Several values for one entry are separate records, joined by “and”; a condition that tells them apart may be missing. Identical values can stand only once. Hit rate of the full screen: of about 2,200 compounds, about 1,200 (55%) were called active. No cut-off is given here; in the data, nearly all actives have IC50 up to about 92 µM. So high a share suggests a set chosen from earlier hits. The list shows a part of the results.

Assay: counter assay for TAg ATPase ADP read-out – biochemical, ADP-Hunter, fluorescence, counter-screen (AID 2501);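 note: purified T antigen ATPase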
Conditions: series mostly up to 100 µM

SMILES	IC50
Cc1cc(C)nc(SCc2cc(=O)c(OC(=O)c3ccc(S(=O)(=O)N4CCCC4)cc3)co2)n1	inactive
Cc1ccc2cc3c(N)[nH]nc3nc2c1	6.56 µM (active)
COc1cccc(-n2c(=O)c3ccccc3n3c(=S)[nH]nc23)c1	16.1 µM (active)
Cc1ccc(N2CSC3=C(C#N)C(c4cccs4)CC(=O)N3C2)cc1 (stereo not drawn)	23.6 µM (active)
COc1cc(/C=N/N=C(\N)c2nonc2N)ccc1O	4.89 µM (active)
C/C(=N/NC(=O)CSc1nc2ccccc2n1C)c1ccc(O)cc1	6.92 µM (active)
CC(=O)c1ccc2c(c1)C1C=CCC1C(C(=O)O)N2 (stereo not drawn)	inactive
CC(=O)c1cc2c(O)c(O)ccc2o1	7.04 µM (active)
CC(C)CCn1c(=O)c2ccccc2n2c(=S)[nH]nc12	10.9 µM (active)
Cc1cccc(C(=O)NCC(=O)OCC(=O)c2ccc(Cl)s2)c1	inactive
c1csc(CN2CCOCC2)c1	inactive
O=C(CCN1C(=O)/C(=C/c2ccco2)SC1=S)Nc1ccc(C(=O)O)c(O)c1	inactive
Cc1ccnc(-n2sc3ccccc3c2=O)n1	9.06 µM (active)
COc1ccccc1C(NC(C)=O)c1c(O)ccc2ccc(O)cc12 (stereo not drawn)	inactive
O=C(CCN1CCN(c2ccccc2)CC1)N/N=C/c1ccc(O)c(O)c1O	inactive
CC(C)C1Cc2c(sc3c2c(=O)n(-c2ccccc2)c2n[nH]c(=S)n32)CO1 (stereo not drawn)	21.9 µM (active)
Cc1cccc(N2NC(=O)/C(=C/c3ccc(-c4ccc(Cl)c(C(=O)O)c4)o3)C2=O)c1	31.9 µM (active)
CC(C)(C)c1nnc(NC(=O)CN2C(=O)C3C4C=CC(C4)C3C2=O)s1 (stereo not drawn)	inactive
CCOc1cc(/C=C2\SC(=O)N=C2N)ccc1O	4.18 µM (active)
CC(=O)N(c1ccc2oc(=O)sc2c1)S(=O)(=O)c1ccccc1	62.1 µM (active)
O=C(c1ccc2ccccc2c1)N1CCN(c2ccc(O)cc2)CC1	4.79 µM (active)
CCOC(=O)c1sc(N)nc1C(C)C	inactive
COCc1ccc(C(=O)N2CCCC(CCC(=O)NCc3ccccc3F)C2)o1 (stereo not drawn)	inactive

SMILES	IC50
CN=c1nc(-c2ccccc2)n(-c2ccccc2)s1	11.8 µM (active)
CN(C(=O)c1ccccc1C(=O)OCC(=O)NCc1cccs1)C1CCCCC1	44.1 µM (active)
COc1cc(/C=N/NC(=O)c2cccc([N+](=O)[O-])c2)ccc1O	2.38 µM (active)
COc1cc(/C=N/NC(=O)CNc2n[nH]c(=O)[nH]c2=O)ccc1O	2.93 µM (active)
O=C(/C=C/c1ccc(O)c(O)c1)O[C@@H]1C[C@](O)(C(=O)O)C[C@@H](O)[C@H]1O	4.26 µM (active) and 8.41 µM (active)
C=CCn1c(=S)[nH]c2scc(-c3ccco3)c2c1=O	26.9 µM (active)
CN1CN(C)c2cccc3cccc1c23	13.5 µM (active)
CCCN1CCN(C(=O)c2cc(COc3ccc4ncccc4c3)on2)CC1	inactive
NNC(=O)C(=O)Nc1ccc(O)cc1	5.13 µM (active)
Cc1cc(OCC(=O)N2CCN(c3ccc(F)cc3)CC2)c2c(C)cc(=O)oc2c1	inactive
CN(C)c1nc(NCc2ccccc2)nc(N/N=C/c2ccc(Cl)cc2Cl)n1	inactive
COc1cc(SC#N)ccc1N=Cc1c(C)[nH]n(-c2ccc(C)cc2)c1=O	inactive
C=CCSC1=NC(=O)/C(=C/c2cccs2)S1	inactive
COc1ccc(-c2cc(-c3ccco3)[nH]c(=O)c2C#N)cc1OC	inactive
CCOC(=O)CNc1c(-c2ccc(O)cc2)nc2ccc(Cl)cn12	2.95 µM (active)
Nc1ccc2nc(CCCO)[nH]c2c1	2.74 µM (active)
O=C(c1nnsc1S(=O)c1ccc(Cl)cc1)N1CCOCC1 (stereo not drawn)	inactive
Cc1cc(C)c2c(=O)n(CC(=O)Nc3cccc(Cl)c3C)sc2n1	inactive
CC(C)Cn1c(N)c(C(=O)COC(=O)c2cc(-c3ccco3)nc3ccccc23)c(=O)n(C)c1=O	inactive
COc1cc(/C=N/NC(=S)NCCN2CCOCC2)ccc1O	2.37 µM (active)
COc1cccc(NC(=S)Nc2ccc(O)cc2)c1	1.13 µM (active)
NNC(=O)c1ccc(CN2CCCCC2)o1	inactive
COc1ccc(Cl)cc1NC(=S)N1CCC(c2ccc(C)cc2)C1 (stereo not drawn)	inactive

SMILES	IC50
CC[N+]1(CC(O)COC2CC(C)CC(C)(C)C2)CCOCC1 (stereo not drawn)	inactive
O=C(C1=C[C@H](C2CCCCC2)C[C@H](OCCCCO)O1)N1CCN(Cc2ccc3c(c2)OCO3)CC1	inactive
O=C(NCc1ccccn1)C1CCN(S(=O)(=O)c2ccccc2)CC1	inactive
Brc1ccc(-c2nn3c(-c4ccco4)nnc3s2)o1	inactive
CN1/C(=C\C=N\NC(=O)c2ccc(O)cc2)C(C)(C)c2ccccc21	8.51 µM (active)
C/C(=C/c1oc2ccc(O)cc2c1[N+](=O)[O-])N(C)C	5.75 µM (active)
O=C1CC(c2ccco2)CC(O)=C1C=Nc1cc(Cl)cc(Cl)c1 (stereo not drawn)	inactive
COc1ccc(/C=C(/C#N)C(=O)Nc2ccc(O)cc2)cc1C(=O)O	2.62 µM (active)
Oc1cccc(/C=N/NC(=S)NCCN2CCOCC2)c1O	7.38 µM (active)
CC(=O)Nc1ccc(OCCOc2ccc(/C=C3\C(=N)N4N=C(C)SC4=NC3=O)cc2)cc1	inactive
N#CCn1c(CCl)nc2ccccc2c1=O	inactive
CCCc1cc(=O)oc2cc(C)c(CN3CCCC3)c(O)c12	inactive
Nc1ccc(Nc2nc3ccccc3[nH]2)cc1	6.24 µM (active)
O=c1c2ccccc2sn1-c1cc(S(=O)(=O)N2CCOCC2)ccc1N1CCCC1	12.5 µM (active)
Cc1ccnc(NS(=O)(=O)c2ccccc2)n1	inactive
COCCNC(=S)N/N=C(\C)c1ccc(O)cc1	3.77 µM (active)
O=C1OC(c2ccc(Cl)cc2)=N/C1=C\C=C\c1ccco1	inactive
COc1ccc2c(=O)c3c(=O)n(Cc4ccco4)c(-c4ccco4)nc3oc2c1	inactive
Cc1c(CCC(=O)NCCCC(=O)O)c(=O)oc2cc3oc4c(c3cc12)CCCC4	inactive
Cn1sc(=O)c2cc(S(=O)(=O)NC3CC3)ccc21	inactive
COCc1cc(=O)n2[nH]c(-c3ccsc3-n3c(C)ccc3C)cc2n1	inactive
Cc1cc(C)c2c(c1)NC(C(=O)O)C1CC=CC21 (stereo not drawn)	inactive
O=C1N/C(=C\c2ccc(O)cc2)C(O)=C1C=NCc1ccccc1	5.69 µM (active)

SMILES	IC50
O=C(/C=C/c1ccc(Br)o1)NCc1ccccc1	inactive
O=c1[nH]c(=S)[nH]c2[nH]c(=S)[nH]c12	52.7 µM (active)
CCNC(=O)NC(=O)C(C)OC(=O)c1cc(S(=O)(=O)N2CCCCCC2)ccc1OC (stereo not drawn)	inactive
CC12CCC(C/C1=N/O)C2(C)C (stereo not drawn)	inactive
CCOC(=O)c1cnc(Nc2nc3ccccc3o2)nc1CSC(=S)N1CCCCC1	inactive
CC(=O)N1CCN(c2ccc(NCc3ccc(C)s3)cc2)CC1	3.62 µM (active)
COc1cc(OC)cc(C(=O)NCC(=O)N2CCN(c3ccc(O)cc3)CC2)c1	8.71 µM (active)
COc1ccc(-n2cc(CN3CCCC3)c(-c3cccc(F)c3)n2)cc1	inactive
COc1ccc([C@@H]2[C@@H]3C(=O)N(C(C)(C)C)C(=O)[C@@H]3[C@]3(C)C(=O)N(c4ccc(C)cc4)C(=O)N23)cc1	inactive
Fc1ccccc1CSc1nnnn1-c1ccc2c(c1)OCO2	inactive
COc1cc(/C=N\NC(=O)CC(=O)NCCc2ccccc2)ccc1O	3.22 µM (active)
CN(C)c1ccc(-c2nc3cnccn3c2Nc2ccc3c(c2)OCCO3)cc1	11.3 µM (active)
NC1=NC(=O)/C(=C\c2ccco2)S1	inactive
CN(C)c1ccc(CNc2ccc3c(c2)ncn3C)cc1	13.5 µM (active)
CCOc1cc(/C=N/NC(=O)CSc2cccc3cccnc23)ccc1O	3.48 µM (active)
COCCCNC(=S)N/N=C/c1ccc(O)cc1	1.83 µM (active)
COc1ccc(Nc2nc(-c3ccc4c(c3)NC(=O)CO4)cs2)cc1	inactive
CCOC(=O)c1ccc(CSc2nnc(-c3ccncc3)n2N)cc1	inactive
O=C(CC(Sc1ccc(Br)cc1)C(=O)O)c1ccc(Br)cc1 (stereo not drawn)	inactive
COc1cc(C2C(C#N)=C(N)Oc3n[nH]c(-c4cccnc4)c32)cc(Br)c1O (stereo not drawn)	16.7 µM (active)
O=C1NN(c2ccccc2)C(=O)/C1=C/c1ccc(-c2ccc(Cl)c(C(=O)O)c2)o1	13.7 µM (active)
CCOc1ccccc1NC(=O)NC(C)c1ccncc1 (stereo not drawn)	inactive
CCOc1ccc(CN2CCN(Cc3cccc4c3OCO4)CC2CCO)cc1 (stereo not drawn)	2.23 µM (active)

SMILES	IC50
O=C(NCc1cccnc1)C(=O)Nc1cc2c3c(c1)CC(=O)N3CCC2	inactive
O=C1ON=C(c2ccccc2)/C1=C/c1ccc(O)c(O)c1	7.26 µM (active)
O=C(CNC(=O)c1ccccc1)OCc1ccc([N+](=O)[O-])cc1	inactive
OC[C@H]1O[C@@H](Oc2cc(O)cc(/C=C/c3ccc(O)cc3)c2)[C@H](O)[C@@H](O)[C@@H]1O	7.7 µM (active)
CCn1c(/C=C/c2ccc(O)c(O)c2)nc2ccccc2c1=O	64.8 µM (active)
O=C(O)c1cc(Nc2cc(Cl)c3nonc3c2[N+](=O)[O-])ccc1O	inactive
CN(C)c1ccc(NC(=O)CN2CCN(c3ccc(F)cc3)CC2)cc1	2.66 µM (active)
Cc1c(N=C2NC(=O)/C(=C/c3ccc(O)cc3)S2)c(=O)n(-c2ccccc2)n1C	10 µM (active)
CCNC(=O)COC(=O)/C=C/c1cccc(F)c1	inactive
Cc1ccc2c(c1)C(c1ccccc1)N(C(=O)c1ccc(S(=O)(=O)N3CCOCC3)cc1)CC(=O)N2 (stereo not drawn)	inactive
COc1cc(CNc2ccc(N3CCOCC3)cc2)ccc1OCC(=O)NC(C)(C)C	4.7 µM (active)
Cc1ccc(N/C(C(Cl)=C(Cl)Cl)=C(/Cl)[N+](=O)[O-])c(C)c1	inactive
COCCCn1c(=O)c2ccccc2n2c(=S)[nH]nc12	8.77 µM (active)
CSC1=NS(=O)(=O)c2c(C)nn(C)c2S1	inactive
CCOc1cc(C(c2c(C)[nH][nH]c2=O)c2c(C)[nH][nH]c2=O)ccc1OC(=O)c1cccc([N+](=O)[O-])c1	28.9 µM (active)
C/C(CC(=O)Nc1ccc(N(C)C)cc1)=N\NC(=O)c1ccc(Cl)cc1Cl	3.99 µM (active)
O/N=C(\c1ccc2c(c1)OCCO2)C1CCCCC1	inactive
CC(C)Oc1ccc(C(=O)Nc2ccc(N(C)C)cc2)cc1	12.1 µM (active)
O=C(NCc1cccs1)Nc1cc(Cl)ccc1Cl	91.1 µM (active)
Cc1cc(-c2ccc(N=Nc3c(S(=O)(=O)O)cc4cc(S(=O)(=O)O)cc(N)c4c3O)c(C)c2)ccc1N=Nc1c(S(=O)(=O)O)cc2cc(S(=O)(=O)O)cc(N)c2c1O	11.5 µM (active)
Cc1ccc(NC(=O)CCSc2nnc(Cc3ccccc3)o2)cc1	inactive
